Sampled rows, rich in hits. Any-hit rate of the full collection: about 2.3%.
Giardia killer – Small Molecules that selectively kill Giardia lamblia: qHTS; Giardia lamblia trophozoite viability; activity change, % at 7.66 µM, hits read low; actives 0.15% (n = 340,000); AID 540267, 2011; in the data active = activity change below about -80%; inconclusive = between about -30% and that limit;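 also: parasites exposed to compound for two days anaerobically before the ATP read; % is scaled to controls: 0 for no effect and ±100 for the full control effect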
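Killing of trophozoites was scored by loss of ATP luminescence after a 48 hrs anaerobic exposure to compounds at 37 deg C, using 100 cells per well.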
ELG1 repair inh – qHTS screen for small molecules that inhibit ELG1-dependent DNA repair in human embryonic kidney (HEK293T) cells expressing luciferase-tagged ELG1; HEK293T ELG1-luciferase reporter, luminescence, 16 h; DNA damage induced by 5-fluorouridine; AID 504467, 2011; Potency, µM (doses to about 46.1 µM), inactives show at the top dose activity change, negative = inhibition, hits mostly inhibitors; actives 2.3% (n = 330,000); also: potency is read from the fitted curve at half-maximal effect; % is scaled to controls: 0 for no effect and ±100 for the full control effect; nearly all actives have a fitted effect of over 55% in size
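DMSO vehicle served as the neutral condition. Each well held 2,000 cells given 5-fluorouridine plus compound; after 16 hr at 37 °C/5% CO2, ONE-Glo was added and luciferase measured 30 min later.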
TRPV1 potentiator – HTS Assay for Compounds that Act as Potentiators of the Vanilloid Receptor 1 | Transient receptor potential cation channel subfamily V member 1 (Homo sapiens), Q8NER1 | TRPV1-expressing cells, Fluo-8 calcium influx, capsaicin EC20 potentiation | potentiation, % at 8.33 µM | actives 0.02% (n = 320,000); in the data active = potentiation above about 80%; inconclusive = between about 30% and that limit; also: 0% is about no effect
Target sequence (Q8NER1 whole entry, looked up): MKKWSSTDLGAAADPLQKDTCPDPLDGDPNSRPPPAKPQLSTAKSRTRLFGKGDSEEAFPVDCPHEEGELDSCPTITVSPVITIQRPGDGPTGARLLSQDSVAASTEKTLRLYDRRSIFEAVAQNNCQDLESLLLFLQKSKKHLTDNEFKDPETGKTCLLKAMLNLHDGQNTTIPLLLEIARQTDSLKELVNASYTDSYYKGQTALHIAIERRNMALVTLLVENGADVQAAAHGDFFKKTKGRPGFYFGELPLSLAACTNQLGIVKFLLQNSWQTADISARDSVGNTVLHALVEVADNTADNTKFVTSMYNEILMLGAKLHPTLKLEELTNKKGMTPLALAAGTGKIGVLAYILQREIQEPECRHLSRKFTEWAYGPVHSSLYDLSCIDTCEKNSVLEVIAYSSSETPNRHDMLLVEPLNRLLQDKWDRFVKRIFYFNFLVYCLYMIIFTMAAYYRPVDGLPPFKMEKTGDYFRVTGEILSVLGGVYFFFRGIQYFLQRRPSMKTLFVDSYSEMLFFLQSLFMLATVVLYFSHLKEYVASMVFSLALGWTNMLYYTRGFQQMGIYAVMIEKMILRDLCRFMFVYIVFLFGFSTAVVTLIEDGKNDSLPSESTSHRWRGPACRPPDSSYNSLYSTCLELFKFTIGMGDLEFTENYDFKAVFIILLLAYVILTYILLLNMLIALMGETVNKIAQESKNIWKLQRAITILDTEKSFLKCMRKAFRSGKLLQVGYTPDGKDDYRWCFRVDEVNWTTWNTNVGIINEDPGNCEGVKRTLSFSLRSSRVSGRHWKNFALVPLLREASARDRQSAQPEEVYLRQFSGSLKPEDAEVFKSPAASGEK
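TRPV1-expressing cells were cultured overnight at 35.5C and loaded with Fluo-8 calcium dye for 40 to 90 min at room temperature. After a 10 s baseline, compound was added and calcium influx was read kinetically for 3 min (ex 480/em 520 nm).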
TRPV1 ag – HTS Assay for Compounds that Act as Agonists of the Vanilloid Receptor 1; Transient receptor potential cation channel subfamily V member 1 (Homo sapiens), Q8NER1; TRPV1-expressing cells, Fluo-8 calcium influx, agonist mode; activation, % at 8.33 µM; actives 0.19% (n = 320,000); AID 540275, 2011; in the data active = activation above about 80%; inconclusive = between about 30% and that limit; also: 0% is about no effect
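TRPV1-expressing cells were cultured overnight at 35.5C and loaded with Fluo-8 calcium dye for 40 to 90 min at room temperature. After a 10 s baseline, compound was added and calcium influx was read kinetically for 3 min (ex 480/em 520 nm).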
FUS suppressor – qHTS for Suppressors of FUS Proteinopathy: Primary screen using FUS-linked yeast assay; S. cerevisiae FUS-expressing, growth rescue, OD600, 24 h; Potency, µM (highest dose often 76.6 µM), usual class: activators; actives 0.24% (n = 390,000); AID 1347120, 2019;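 also: potency is read from the fitted curve at half-maximal effect; plate controls were DMSO vehicle for no effect and reference control for full effect; nearly all actives have a fitted effect of over 55% in size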
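Restored growth of FUS-toxic S. cerevisiae, read as 600 nm absorbance after 24 h at 30C in galactose medium (starting OD 0.005). Controls CP55940 and DMSO.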
Numbers without * were called inactive; i = inactive; u = inconclusive; x = no result given. Unless noted, calls follow the shape of the dose curve; as a rule, active = well fitted curve in the direction sought with a large enough effect; inconclusive = small, poorly fitted or top-dose-only effect, or another doubt; inactive = no such curve, though single readings can be large; an effect the other way counts as inactive or inconclusive.

SMILES | Giardia killer | ELG1 repair inh | TRPV1 potentiator | TRPV1 ag | FUS suppressor
O=S(=O)(c1ccc2ccccc2c1)N1CCN(C(=S)Nc2ccc(F)cc2)CC1 | -6.6 | 18.4µM* | 14.6 | -0.1 | x
O=C(Nc1nccs1)c1ccc(S(=O)(=O)NCC2CCCCC2)cc1 | -0.9 | 1.8% | -2.7 | 5.3 | i
O=C(Nc1ccccc1C(=O)Nc1nncs1)c1ccccc1 | 11.2 | 20.6µM* | 2.2 | 0.2 | i
COc1cc(N2C(=O)c3ccccc3C2=O)c(Cl)cc1C(=O)OCC(=O)NCc1ccco1 | -8.1 | -0.4% | -1.2 | 0.5 | 15.8µM*
CCCCNC(=O)c1cn(CC)c2cc(N3CCN(C)CC3)c(F)cc2c1=O | 11.8 | -14.6% | 7.8 | 4.0 | i
NC(=O)c1cccc(-c2ccnc3c2CC(C(=O)NCc2ccccc2)O3)c1 (configuration not stated) | x | x | x | x | i
COc1ccc(C(=O)N/N=C\c2ccc(OC)c(COc3ccccc3Br)c2)c(OC)c1 | -13.3 | 8.2µM* | 2.8 | -4.3 | i
N#Cc1ccc(C(=O)NCc2ccc3c(c2)CCN3C(=O)c2ccc(F)cc2)cc1 | x | x | x | x | i
CCN1CCc2c(sc(NC(=S)NC(=O)c3cccc(F)c3)c2C(N)=O)C1 | 1.4 | x | x | x | x
O=C(CCc1ccccc1)N(Cc1cccnc1)c1nc2c(F)cc(F)cc2s1 | x | x | x | x | i
CCN(CC)S(=O)(=O)c1ccc(N2CCOCC2)c(NC(=O)Cc2ccccc2)c1 | -12.1 | u | 2.7 | 10.9 | x
Cc1ccc2c(c1)C(c1ccc(F)cc1)N(C(=O)c1ccc(S(=O)(=O)N3CCCCC3)cc1)CC(=O)N2 (configuration not stated) | x | x | x | x | 31.6µM*
CO[C@H]1CC[C@@]2(C)[C@@H](CC[C@@H]3[C@@H]2CC[C@@]2(C)[C@H]3C[C@H](C(=O)N[C@@H](CCCN=C(N)N)C(=O)NCC(=O)N[C@@H](CC(=O)O)C(N)=O)O[C@]23CCCO3)C1 | -3.7 | 9.4% | x | x | i
CCOC(=O)c1c(S(=O)(=O)NCC(=O)N(C)Cc2ccccc2)c(C)n(C)c1C | x | x | x | x | i
Cc1ccc(CNC(=O)c2ccc(N3CCC4(CC3)CC(c3cccc(Br)c3)=NO4)c(NC(=O)c3ccc(Br)cc3)c2)cc1 | -15.7 | 9.2% | x | x | i
Cc1cc(C)c(S(=O)(=O)N2CCN(CCN3C(=O)c4cccc5cccc(c45)C3=O)CC2)cc1[N+](=O)[O-] | x | 3.66µM* | -13.8 | 0.0 | x
O=C(Nc1ccccc1)N1CCCN(c2nccc(C(F)(F)F)n2)CC1 | 7.0 | 9.6% | -4.3 | 87.1* | i
CCCN(c1ccccc1F)S(=O)(=O)c1cc(-c2cc(C)no2)ccc1C | x | x | x | x | i
Cc1ccc(S(=O)(=O)Nc2ccc3c(c2)OCCO3)cc1 | -3.1 | -10.9% | 2.0 | -2.7 | i
Cn1nc(C(=O)NCc2ccc(F)cc2)c2c1-c1ccccc1SC2 | x | x | x | x | i
CN(C)c1cccc(C(=O)OCCNC(=O)c2cccc(S(=O)(=O)N3CCOCC3)c2)c1 | 26.6 | 7.3µM* | 4.0 | -2.1 | i
CCC(C)Sc1nc2c(c(=O)[nH]c(=O)n2C)n1CC(O)COc1ccccc1C (configuration not stated) | 0.0 | 16.4µM* | -0.4 | 1.3 | i
Cc1ccc(Nc2nc(C)nc3c2oc2ccccc23)cc1 | 3.9 | u | -11.3 | 88.2* | i
Cc1nn(-c2ccccc2)nc1C(=O)Nc1nnc(C(F)(F)F)s1 | -24.5 | 14.6µM* | u | 1.0 | i
CCCCCCn1cnc2c(c1=O)c1nc3ccccc3nc1n2/N=C/c1ccco1 | 26.0 | 14.6µM* | 1.0 | -3.4 | i
SMILES | Giardia killer | ELG1 repair inh | TRPV1 potentiator | TRPV1 ag | FUS suppressor
COCCn1c(=O)[nH]c2cc(C(=O)N3CCN(c4ccc(Cl)cc4)CC3)ccc2c1=O | 8.3 | 18.3µM* | 1.0 | 2.6 | i
CCOc1cc(C(=O)Nc2cc(C)on2)cc(OCC)c1OCC | -8.4 | 20.6µM* | -8.9 | u | i
O=C1NCCN1c1ncc([N+](=O)[O-])s1 | -88.1* | 0.0% | 7.8 | -3.5 | i
Cc1ccc(-c2cn(-c3ccc(OC(F)F)cc3)c3[n+]2CCCCC3)cc1 | -11.2 | 9.2µM* | -8.8 | -3.1 | i
Cc1cc(C)c(NC(=O)c2cc3c(=O)n4ccccc4nc3n2C)c(C)c1 | x | x | x | x | i
Cc1ccc(S(=O)(=O)c2nc(-c3cccc(C)c3)oc2N2CCN(c3ccccc3)CC2)cc1 | x | x | x | x | i
COc1cc2c(cc1OC)C(NC(=O)C(F)(F)F)CNC2=O (configuration not stated) | -2.3 | 11.6µM* | -4.1 | -2.0 | i
CC(C)(C)c1ccc(C(=O)NCC(c2ccco2)S(=O)(=O)c2ccccc2)cc1 (configuration not stated) | x | x | x | x | i
CN(C(=O)c1ccc2c(c1)SC1=NS(=O)(=O)CCN12)C(c1ccccc1)c1ccccc1 | 2.2 | 25.9µM* | 5.5 | -2.1 | x
CCN1CCN(c2oc(-c3ccc(COc4ccc(C)cc4)o3)nc2C#N)CC1 | x | x | x | x | i
O=C(c1cc(-c2ccc(Cl)c(Cl)c2)on1)N1CCOCC1 | -0.9 | u | 3.6 | 80.4* | i
CC(CC(=O)Nc1ncc([N+](=O)[O-])s1)c1ccccc1 (configuration not stated) | -85.5* | -29.3% | 3.5 | 10.3 | i
CCc1ccccc1NC(=O)Cn1c(=O)n(-c2ccc(CC(=O)NCC3CCCO3)cc2)c(=O)c2ccccc21 (configuration not stated) | 1.6 | 1.2% | 4.8 | -0.6 | i
COc1ccc(C(=O)/C=C/C(=O)N(Cc2ccc3c(c2)OCO3)C(C(=O)NC2CCCCC2)c2ccncc2)c(O)c1 (configuration not stated) | 15.9 | 7.31µM* | -16.7 | u | x
COc1ccccc1C(=O)Nc1ccc2nc(SCC(=O)N3CCCC3)sc2c1 | x | x | x | x | i
COC(=O)c1c(N2C(=O)Nc3ccccc3N2O)sc(C)c1C | -1.3 | 5.5% | 3.8 | -13.8 | i
N#C/C(=C(/O)c1ccc(Cl)c([N+](=O)[O-])c1)c1nc2ccccc2[nH]1 | 28.5 | 8.2µM* | x | x | i
CC1CCCN(CCOCCOc2ccc(Br)cc2Cl)C1 (configuration not stated) | -18.3 | -2.8% | -2.9 | -0.3 | i
Cc1ccc2c(CC(=O)Nc3cc(C(F)(F)F)ccc3Cl)coc2c1C | x | x | x | x | i
Cc1cccc(C)c1Nc1c(-c2ccc(N3CCOCC3)cc2)nc2ncccn12 | 16.5 | u | -13.3 | -0.5 | i
O=C(Nc1ccccc1N1CCN(C(=O)c2ccc(Cl)cc2)CC1)c1ccc2c(c1)OCO2 | -11.2 | 16.4µM* | 6.1 | 0.9 | u
CCN(CC)C(=O)c1ccc(Nc2nnc(-c3ccc(O)cc3)c3ccccc23)cc1 | 0.7 | 16.4µM* | 10.0 | -10.6 | i
COc1ccccc1N(CC(=O)NCCSCc1ccc(C)cc1)S(=O)(=O)c1ccccc1 | u | 16.4µM* | u | 18.8 | i
COc1ccc(CCN=C(N)NS(=O)(=O)c2ccc(F)cc2)cc1 | -14.8 | 18.3µM* | -1.7 | 2.6 | i
